From the supplement of paper PMC10849652 come the findings set out here.

Of roughly 8,800 targets only a part is listed; those with a hit were picked by preference. About 0.5% of all pairs of compound and target were hits. A number with no mark means an inactive call.

UniProt Q8N5C7, sequence (Q8N5C7 whole entry, looked up): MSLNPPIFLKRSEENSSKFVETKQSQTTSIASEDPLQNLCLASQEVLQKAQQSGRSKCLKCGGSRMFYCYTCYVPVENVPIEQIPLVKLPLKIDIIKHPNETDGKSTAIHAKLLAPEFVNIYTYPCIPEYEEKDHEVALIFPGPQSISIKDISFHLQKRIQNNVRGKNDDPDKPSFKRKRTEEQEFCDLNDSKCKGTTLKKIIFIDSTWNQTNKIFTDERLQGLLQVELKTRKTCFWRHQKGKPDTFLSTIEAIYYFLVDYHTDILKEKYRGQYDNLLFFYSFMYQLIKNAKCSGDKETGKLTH
UniProt P54852, sequence (P54852 whole entry, looked up): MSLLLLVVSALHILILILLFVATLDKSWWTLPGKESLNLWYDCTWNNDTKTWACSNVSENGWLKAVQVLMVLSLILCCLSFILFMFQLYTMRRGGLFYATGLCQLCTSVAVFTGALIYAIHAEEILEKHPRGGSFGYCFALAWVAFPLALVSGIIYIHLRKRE
UniProt Q9H8W3, sequence (Q9H8W3 whole entry, looked up): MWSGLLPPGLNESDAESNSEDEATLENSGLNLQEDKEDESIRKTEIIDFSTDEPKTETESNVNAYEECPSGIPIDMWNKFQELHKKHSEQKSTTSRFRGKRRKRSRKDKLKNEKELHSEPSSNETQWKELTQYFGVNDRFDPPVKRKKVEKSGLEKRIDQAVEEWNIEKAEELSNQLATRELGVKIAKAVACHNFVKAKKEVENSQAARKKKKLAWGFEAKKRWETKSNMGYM
UniProt P62942, sequence (P62942 whole entry, looked up): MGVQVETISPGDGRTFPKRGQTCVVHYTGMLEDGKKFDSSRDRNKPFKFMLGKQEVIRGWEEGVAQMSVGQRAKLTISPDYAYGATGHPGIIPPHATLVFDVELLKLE
UniProt Q5T0N5, sequence (Q5T0N5 whole entry, looked up): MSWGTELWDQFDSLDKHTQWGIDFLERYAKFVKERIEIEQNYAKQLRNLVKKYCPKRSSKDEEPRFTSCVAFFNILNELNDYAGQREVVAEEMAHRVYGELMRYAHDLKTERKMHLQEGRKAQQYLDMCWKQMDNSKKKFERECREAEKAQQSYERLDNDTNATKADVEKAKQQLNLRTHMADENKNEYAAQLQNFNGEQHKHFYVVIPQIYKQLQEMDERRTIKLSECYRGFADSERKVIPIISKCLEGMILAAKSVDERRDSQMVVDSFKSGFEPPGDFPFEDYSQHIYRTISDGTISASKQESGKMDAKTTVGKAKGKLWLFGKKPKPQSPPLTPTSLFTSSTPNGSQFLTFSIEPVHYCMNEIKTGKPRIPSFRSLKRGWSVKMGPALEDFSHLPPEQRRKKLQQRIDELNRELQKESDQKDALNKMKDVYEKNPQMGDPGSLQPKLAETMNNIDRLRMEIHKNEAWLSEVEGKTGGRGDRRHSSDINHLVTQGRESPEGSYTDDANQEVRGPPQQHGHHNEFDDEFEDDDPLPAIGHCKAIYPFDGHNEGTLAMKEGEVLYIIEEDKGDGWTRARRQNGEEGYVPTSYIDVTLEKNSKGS
UniProt P49356, sequence (P49356 whole entry, looked up): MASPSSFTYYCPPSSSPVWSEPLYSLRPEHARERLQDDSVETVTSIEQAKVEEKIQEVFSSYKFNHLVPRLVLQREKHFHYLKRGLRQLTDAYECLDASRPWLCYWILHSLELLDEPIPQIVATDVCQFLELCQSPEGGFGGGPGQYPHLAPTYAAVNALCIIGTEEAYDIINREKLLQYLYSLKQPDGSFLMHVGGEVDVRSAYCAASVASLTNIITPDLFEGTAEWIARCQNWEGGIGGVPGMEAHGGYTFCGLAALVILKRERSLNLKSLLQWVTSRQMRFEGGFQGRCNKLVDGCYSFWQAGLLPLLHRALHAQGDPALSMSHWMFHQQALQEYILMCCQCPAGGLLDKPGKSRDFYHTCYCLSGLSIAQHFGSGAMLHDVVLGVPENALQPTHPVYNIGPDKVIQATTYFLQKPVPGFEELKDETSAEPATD
UniProt Q10471, sequence (Q10471 whole entry, looked up): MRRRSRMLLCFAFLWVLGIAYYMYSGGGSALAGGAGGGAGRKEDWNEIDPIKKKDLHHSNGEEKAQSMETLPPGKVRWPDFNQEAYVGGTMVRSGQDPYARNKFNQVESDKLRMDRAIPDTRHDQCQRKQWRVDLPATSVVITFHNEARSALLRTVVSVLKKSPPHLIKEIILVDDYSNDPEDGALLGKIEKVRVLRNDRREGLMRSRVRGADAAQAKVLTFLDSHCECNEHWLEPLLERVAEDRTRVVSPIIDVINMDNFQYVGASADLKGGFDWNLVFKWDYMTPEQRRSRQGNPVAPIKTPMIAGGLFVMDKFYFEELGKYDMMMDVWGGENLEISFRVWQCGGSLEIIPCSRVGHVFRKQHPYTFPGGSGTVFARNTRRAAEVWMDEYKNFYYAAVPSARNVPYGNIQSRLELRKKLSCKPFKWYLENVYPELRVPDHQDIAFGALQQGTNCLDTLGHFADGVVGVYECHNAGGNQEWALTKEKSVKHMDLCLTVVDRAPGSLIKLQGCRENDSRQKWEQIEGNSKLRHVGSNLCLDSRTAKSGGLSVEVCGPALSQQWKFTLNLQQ
UniProt P85037, sequence (P85037 whole entry, looked up): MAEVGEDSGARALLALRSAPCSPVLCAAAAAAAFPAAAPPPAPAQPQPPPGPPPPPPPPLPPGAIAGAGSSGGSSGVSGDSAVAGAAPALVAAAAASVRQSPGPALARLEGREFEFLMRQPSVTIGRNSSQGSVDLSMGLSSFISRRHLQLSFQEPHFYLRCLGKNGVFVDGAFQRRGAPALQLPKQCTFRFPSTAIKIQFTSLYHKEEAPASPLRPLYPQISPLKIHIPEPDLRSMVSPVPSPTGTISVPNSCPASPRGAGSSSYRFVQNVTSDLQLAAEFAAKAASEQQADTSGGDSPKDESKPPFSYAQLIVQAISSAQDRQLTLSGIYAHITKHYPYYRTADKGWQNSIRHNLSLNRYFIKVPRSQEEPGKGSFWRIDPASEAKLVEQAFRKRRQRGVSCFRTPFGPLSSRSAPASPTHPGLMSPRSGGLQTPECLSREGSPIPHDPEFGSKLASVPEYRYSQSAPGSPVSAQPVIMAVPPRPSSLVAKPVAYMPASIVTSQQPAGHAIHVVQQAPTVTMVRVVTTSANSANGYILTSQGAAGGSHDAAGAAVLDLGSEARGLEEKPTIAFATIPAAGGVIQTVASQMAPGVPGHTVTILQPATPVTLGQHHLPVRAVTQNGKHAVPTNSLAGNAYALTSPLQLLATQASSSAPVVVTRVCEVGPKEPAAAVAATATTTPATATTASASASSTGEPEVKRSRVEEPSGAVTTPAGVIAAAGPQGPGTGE
UniProt Q9H410, sequence (Q9H410 whole entry, looked up): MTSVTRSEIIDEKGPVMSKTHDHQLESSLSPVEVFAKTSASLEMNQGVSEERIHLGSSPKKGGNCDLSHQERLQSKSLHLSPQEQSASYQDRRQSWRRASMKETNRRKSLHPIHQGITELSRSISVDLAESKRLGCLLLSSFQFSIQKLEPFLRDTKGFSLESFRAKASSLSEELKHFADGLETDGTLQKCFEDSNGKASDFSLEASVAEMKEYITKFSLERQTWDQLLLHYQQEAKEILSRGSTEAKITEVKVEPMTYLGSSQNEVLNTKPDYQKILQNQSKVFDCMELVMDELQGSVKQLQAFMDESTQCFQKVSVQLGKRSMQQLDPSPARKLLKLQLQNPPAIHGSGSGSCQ
UniProt Q8TB52, sequence (Q8TB52 whole entry, looked up): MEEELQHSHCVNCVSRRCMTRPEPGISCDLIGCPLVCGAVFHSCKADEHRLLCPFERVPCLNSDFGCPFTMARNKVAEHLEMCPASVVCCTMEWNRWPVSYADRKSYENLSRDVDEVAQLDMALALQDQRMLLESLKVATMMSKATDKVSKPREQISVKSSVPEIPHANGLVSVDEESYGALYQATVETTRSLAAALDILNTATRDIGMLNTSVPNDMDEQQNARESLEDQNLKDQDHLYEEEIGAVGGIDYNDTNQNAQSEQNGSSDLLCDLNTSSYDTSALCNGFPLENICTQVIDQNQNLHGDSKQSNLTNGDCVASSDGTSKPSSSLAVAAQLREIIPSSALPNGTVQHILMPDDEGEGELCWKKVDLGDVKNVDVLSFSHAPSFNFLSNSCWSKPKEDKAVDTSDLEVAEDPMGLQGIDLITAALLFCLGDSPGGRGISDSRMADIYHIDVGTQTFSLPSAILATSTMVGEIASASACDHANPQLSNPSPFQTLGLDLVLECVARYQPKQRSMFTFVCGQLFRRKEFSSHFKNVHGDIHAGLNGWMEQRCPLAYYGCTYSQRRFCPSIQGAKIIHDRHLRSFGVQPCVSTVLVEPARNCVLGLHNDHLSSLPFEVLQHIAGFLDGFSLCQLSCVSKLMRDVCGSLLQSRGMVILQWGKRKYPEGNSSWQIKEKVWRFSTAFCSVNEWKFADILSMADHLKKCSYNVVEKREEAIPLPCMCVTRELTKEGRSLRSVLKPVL

Compound in the assay: O=C(O)c1ccc2c(c1)nc(Nc1cccc(Cl)c1)c1ccncc12 [silmitasertib]
Kind of assay: log2 fold change, soluble protein after heating vs DMSO (PISA); higher = thermal stabilisation; K562 lysate, 10 uM; active = over 0.2 and 3.5 SD of the protein, either way, in both replicates (recomputed). Put shortly:
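To prepare the extract, K562 pellets were dounce-homogenised in PBS pH 7.4 with 1 mM MgCl2, giving crude material at 1 mg/mL protein. This was treated with 10 μM compound for 30 min, then heated in aliquots for 3 min over 48°C-58°C before pooling and addition of NP-40 to 0.5% at 4°C. Centrifugation at 21,000xg for 90 min left soluble protein in the supernatant, which TMTpro 16plex LC-MS/MS quantified with equalised channel sums. Results are log-two fold changes in thermal stability compared with solvent controls, from duplicates.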
As for EMP3 (UniProt P54852), the log2 fold change was -0.05. For DTWD1 (UniProt Q8N5C7) the value was -0.022; for FAM204A (UniProt Q9H8W3), -0.095. Next, FNBP1L (UniProt Q5T0N5): 0.102; GAA (UniProt P10253): -0.092; FOXK1 (UniProt P85037): -0.026. FKBP1A (UniProt P62942): the log2 fold change is -0.006. For GEMIN5 (UniProt Q8TEQ6) the value was 0.004; for FNTB (UniProt P49356), -0.018; for DSN1 (UniProt Q9H410), -0.007. For FBXO30 (UniProt Q8TB52) the value was 0.042; for GALNT2 (UniProt Q10471), 0.008.
